We go through 97 compounds from PubChem BioAssay AID1159606 (Sanford-Burnham Center for Chemical Genomics, 2016).

The structures appear in SMILES notation. Among all 360,000 compounds or so, about 7,300 (2%) were called active. Cut-off read from the data, not from the text of the source: active = inhibition above about 50%; inactive = the rest. Many of the other results were omitted from the sample, so actives are more common in it than they were.

This assay can be described thus: blockers of TWEAK-induced Fn14 reporter activity – luciferase reporter cells, uHTS, primary screen (AID 1159606). Conditions: TWEAK-stimulated Fn14 reporter cells, luciferase luminescence, 8 h; at 10 µM; active compounds read high. (In general: Reporter assays use an easily measured gene product as a stand-in for the process of interest.)
As a reminder, the inhibition is the change of the read-out against control, counted positive when it falls. In the case of `COc1ccc(OC)c(NC(=O)C2CCCN2S(=O)(=O)c2ccc3c(c2)CC(C)N3C(C)=O)c1` (configuration not stated), the inhibition was -20.4% (inactive).

Turning to `CCCCn1nnnc1C(c1cc2ccccc2o1)N(C)Cc1ccc(Cl)c(Cl)c1` (configuration not stated), the inhibition was -0.38% (inactive).

As to `O=C1NC[C@H](CCCCN2C[C@H](Cc3ccc(O)cc3)N(CCc3ccccc3)C(=O)C2=O)N(CCc2ccccc2)C1=O`, the inhibition was 13.5% (inactive).

`O=C(/C=C/c1cn(-c2ccccc2)nc1-c1ccc2c(c1)OCCO2)NCCCN1CCOCC1`: the inhibition was -1.36% (inactive).

`COc1ccc(NC(=O)CN(C)C(=O)Cc2coc3cc(C)c(C)cc23)cc1`: the inhibition is -4.06% (inactive).

For `Cc1ccc(Sc2cc(C(=O)c3ccccc3C(=O)O)ccc2[N+](=O)[O-])cc1`, the inhibition is -6.54% (inactive).

With `O=C(NC1=CC(=O)c2ccccc2C1=O)c1ccccc1`, the inhibition is 67.5% (active).

`COC(=O)C1(C(=O)OC)C/C=C\CN(S(=O)(=O)c2ccccc2[N+](=O)[O-])CCC1`: the inhibition is -4.25% (inactive).

As for `COc1ccc(-n2ncc3c(N4CCc5ccccc54)ncnc32)cc1`, the inhibition was -15.6% (inactive).

For `C/C(=C\c1ccccc1)C1NC(=O)c2c(sc3c2CCCC3)N1` (configuration not stated), the inhibition is 77% (active).

On to `COc1cccc(/C=C/C(=O)OCC(=O)N2CCN(c3ccccc3)CC2)c1`, for which the inhibition is 77.7% (active).

Turning to `CCOCCCN(C)C1CCN(C(=O)c2oc3ccccc3c2NC(=O)Cc2cccc([N+](=O)[O-])c2)CC1`, the inhibition was -1.52% (inactive).

On to `CCCNC(=O)C1(C)CCN(C(=O)c2ccc(F)cc2Cl)C1` (configuration not stated), for which the inhibition was 2.61% (inactive).

`O=C(NNS(=O)(=O)c1ccccc1)c1cnn(-c2ccc(Cl)cc2)c1C(F)(F)F`: the inhibition is 4.65% (inactive).

Turning to `Cc1c(Br)c([N+](=O)[O-])nn1CC(=O)N1CCN(Cc2ccccc2)CC1`, the inhibition was -4.42% (inactive).

As for `CCOC(=O)c1c(NC(=O)CSc2nccc(=O)[nH]2)sc(C)c1C`, the inhibition is -3.68% (inactive).

Turning to `C=CCSc1nc2c(c(=O)[nH]1)C(C(C)C)C(C#N)=C(N)O2` (configuration not stated), the inhibition was -24.9% (inactive).

For the compound `CN1c2ccc([N+](=O)[O-])cc2C(C)(C)C12C=Cc1cc(C(=O)O)ccc1O2` (configuration not stated), the inhibition is 0.62% (inactive).

`COc1cccc(CN2C(=O)CCC2(C)C(=O)NC2CCCCCC2)c1` (configuration not stated): the inhibition was 9.99% (inactive).

Turning to `CCCCCc1ccc(-c2ccc(C(=O)O)cc2)nc1`, the inhibition was 87.5% (active).

In the case of `CCOC(=O)Cc1ncccc1C(=O)Nc1ccc(OC(F)(F)F)cc1`, the inhibition was -7.78% (inactive).

Regarding `O=C1NC(O)CCN1C1CC(O)C(CO)O1` (configuration not stated), the inhibition is 2.05% (inactive).

For the compound `CCOc1ccc(/C(O)=C2\C(=O)C(=O)N(c3ccc(OC)cc3)C2c2ccccc2[N+](=O)[O-])cc1` (configuration not stated), the inhibition is 68.4% (active).

As for `Nc1nc(SCC(=O)N2CCN(S(=O)(=O)c3ccc(Cl)cc3)CC2)n[nH]1`, the inhibition was 4.55% (inactive).

Regarding `CC(=O)c1cccc(-c2cnc3c(NC=O)cc(-c4ccc(N(C)C)cc4)cn23)c1`, the inhibition was 19.9% (inactive).

On to `CC(=O)Nc1cccc(-c2cc(NC=O)c3ncc(-c4ccc(F)c(Cl)c4)n3c2)c1`, for which the inhibition is 82.2% (active).

Turning to `O=C(/C(=C/c1cccc(Cl)c1)c1nc2ccccc2[nH]1)c1ccccc1`, the inhibition was 72.2% (active).

`CC(=O)Nc1ccc(NC(=O)COC(=O)c2ccccc2C(=O)c2ccccc2)cc1`: the inhibition was 16.1% (inactive).

With `Nn1c(SCC(=O)Nc2ccc3c(c2)CCC3)nnc1C1CC1`, the inhibition was 1.14% (inactive).

In the case of `CCOC(=O)c1cc(-c2sc(NC(=O)c3ccccc3)nc2C)n(CCO)n1`, the inhibition is -0.09% (inactive).

`O=C(NCc1ccccc1Cl)c1csc([C@@H]2O[C@H](CO)[C@@H](O)[C@H]2O)n1`: the inhibition was -0.12% (inactive).

For the compound `Cc1ccc2nc(-c3ccc(NC(=O)c4cccnc4)cc3)oc2c1`, the inhibition is 71.4% (active).

As for `COc1cc(C(O)c2nc(-c3cccc(C(=O)O)c3)cs2)ccc1F` (configuration not stated), the inhibition was -19.5% (inactive).

As for `Cc1cccc(NC(=S)NCc2ccc3[nH]c4c(c3c2)CCCC4)c1`, the inhibition was 70.9% (active).

For the compound `CC1Cc2[nH][nH]c(=O)c2C(C2CC2)O1` (configuration not stated), the inhibition was 4.07% (inactive).

For the compound `CSc1ccc(Cl)c(C(=O)OCC(=O)N2CC(C)OC(C)C2)c1` (configuration not stated), the inhibition is 3.56% (inactive).

For `COc1ccc(Cl)cc1S(=O)(=O)N1CCC(O)(c2ccc(Cl)cc2)CC1`, the inhibition is -6.82% (inactive).

Turning to `CCc1ccc(C(CNc2nc(C(F)(F)F)nc3ccccc23)N(C)C)cc1` (configuration not stated), the inhibition is 9.86% (inactive).

Take `S=c1[nH]nc(-c2cccnc2)n1/N=C/C(Cl)=C\c1ccccc1`: the inhibition is 55.4% (active).

Turning to `c1ccc(-n2ncc3c(N4CCCC4)ncnc32)cc1`, the inhibition is 62.5% (active).

For `CCOC(=O)c1c(C)[nH]c2c1-c1ccccc1C(=O)C2=O`, the inhibition was 101% (active).

As for `CN(C)CCCNC(=O)c1cc(C(=O)Cc2ccc(Cl)cc2)c[nH]1`, the inhibition is 5.27% (inactive).

As to `OC(c1ccccc1)c1nc(-c2cnc3ccccc3c2)cs1` (configuration not stated), the inhibition was 12.8% (inactive).

Take `O=C(/C=C/NCc1ccc(F)cc1)c1ccccc1`: the inhibition is -22.1% (inactive).

As to `O=C(CCCl)Nc1ccc(S(=O)(=O)NCc2ccco2)cc1`, the inhibition is 13% (inactive).

Take `O=C(CN1C(=O)/C(=C\c2ccc(C(F)(F)F)cc2)Sc2ccccc21)NCc1ccco1`: the inhibition was 27.1% (inactive).

`CCC1CCCCN1C(=O)CSc1nc2c(c(=O)n1C)SC(C)C2` (configuration not stated): the inhibition is 4.38% (inactive).

In the case of `Clc1ccc(Cn2ncc3c(NCc4cccnc4)ncnc32)cc1`, the inhibition was 31.4% (inactive).

As for `CSc1ncccc1C(=O)Nc1ccc(C)cn1`, the inhibition is 1.24% (inactive).

With `CN1CCN(c2ccc(NC(=O)c3ccc4c(c3)OCCO4)cc2Cl)CC1`, the inhibition is 17.5% (inactive).

As to `CCOc1ccc(CN2CCN(CCCc3ccccc3)C(CCO)C2)cc1` (configuration not stated), the inhibition was 1.65% (inactive).

Regarding `CCSc1nc(=S)n(CC)c(C)c1C(C)=O`, the inhibition was -1.72% (inactive).

In the case of `CCOC(=O)[C@]12CCC=C1N(Cc1ccco1)C(=O)[C@H](CC(=O)NCc1cccc(C(F)(F)F)c1)C2`, the inhibition was 11.1% (inactive).

As for `O=[N+]([O-])c1ccc(Oc2ccc(F)cc2Br)c2ccncc12`, the inhibition is 69.9% (active).

With `O=C(Nc1ccccc1)Nc1nnc(COc2ccccc2F)s1`, the inhibition was -8.31% (inactive).

As for `Cc1ccc(S(=O)(=O)N2CCN(C(=O)c3ccccc3-c3nc4ccccc4s3)CC2)c(C)c1`, the inhibition is -40.8% (inactive).

For `CCCCN1C(=O)C(CC(=O)NCc2cccs2)CC(C(=O)N2CCCCCC2)=C1C` (configuration not stated), the inhibition is -6.58% (inactive).

As for `COc1ccc(-n2nnnc2-c2nc3ccccc3s2)cc1`, the inhibition is 74% (active).

Turning to `Cc1ccc(NC(=O)CSc2nn3c(=O)c(C)nnc3s2)cc1Cl`, the inhibition is 8.21% (inactive).

In the case of `CC(=O)c1c(C)n(-c2ccc(N(C)C)cc2)c2ccc(OCC(N)=O)cc12`, the inhibition is 57.5% (active).

`COc1ccc(-c2nc(-c3ccccc3)no2)c(OC)c1`: the inhibition is 96.2% (active).

For the compound `CC(OC(=O)/C=C/c1ccccc1)C(=O)NC1CCCCC1C` (configuration not stated), the inhibition is -1.03% (inactive).

For `O=C1NC[C@H](CCCCN2C[C@H](Cc3ccc(O)cc3)N(CC3CCCCC3)C(=O)C2=O)N(CCc2ccccc2)C1=O`, the inhibition is 2.86% (inactive).

With `CC(C)C(C(=O)NC1CCCCC1)N(CC1CCCO1)C(=O)CNS(=O)(=O)c1ccc(F)cc1` (configuration not stated), the inhibition was 8.87% (inactive).

`CCN(CC)c1ncnc2c1ncn2[C@H]1CN(Cc2cccs2)C[C@@H](CO)O1`: the inhibition is -23.3% (inactive).

With `CC1=NN(c2cccc(Cl)c2)C(=O)C12CC(C)=C(C)CS2` (configuration not stated), the inhibition was -6.06% (inactive).

With `COc1ccc(C2/C(=C(/O)c3ccccc3)C(=O)C(=O)N2c2ncccn2)cc1OC` (configuration not stated), the inhibition is 5.36% (inactive).

Regarding `CCCSc1nc2c(c(=O)n(C)c(=O)n2C)n1Cc1ccc(C)cc1`, the inhibition was 68.3% (active).

In the case of `CCN(CC)C(=O)[C@H]1C[C@H](CC(=O)NCC23CC4CC(CC(C4)C2)C3)C(=O)N2CCc3c([nH]c4cc(CCC(=O)N(C)C)ccc34)[C@]12C`, the inhibition was 6.21% (inactive).

`O=C(Nc1ccc(N2CCOCC2)cc1)c1cccc2c(-c3ccc(F)c(F)c3)coc12`: the inhibition is -28% (inactive).

In the case of `O=C(O)CSCc1ccc(C(=O)O)o1`, the inhibition was -3.63% (inactive).

Take `CC(=O)Nc1ccc(S(=O)(=O)Nc2nc3n(n2)C(c2ccccc2)CC(=O)N3)cc1` (configuration not stated): the inhibition is -1.82% (inactive).

Take `COC(=O)c1ccc(NCc2cc(O)ccc2O)cc1`: the inhibition is 88.9% (active).

For the compound `Fc1ccc2[nH]c3c(N4CCSCC4)ncnc3c2c1`, the inhibition was 77.1% (active).

For `C=CCSc1nnc2c(n1)-c1cccc3cccc-2c13`, the inhibition is -43.7% (inactive).

Regarding `CC1CN(C(=S)SCC(=O)c2ccccc2)CC(C)O1` (configuration not stated), the inhibition was 3.23% (inactive).

In the case of `NC(=O)c1ncn([C@@H]2O[C@H](CN=C3NS(=O)(=O)c4ccccc43)[C@@H](O)[C@H]2O)n1`, the inhibition was -2.64% (inactive).

Consider `CCc1nccn1CCC(=O)N1CCCC(N2CCN(c3ccccc3F)CC2)C1` (configuration not stated), for which the inhibition is -3.5% (inactive).

As for `CC(=O)c1ccc(-c2cnc3c(NC=O)cc(-c4cccc(NS(C)(=O)=O)c4)cn23)cc1`, the inhibition was -8.7% (inactive).

For `COc1cccc2cc(C(=O)N3CCN(C(=O)c4ccccc4)CC3)c(=O)oc12`, the inhibition was 11.9% (inactive).

Take `O=C(O)Cc1csc(NC(=O)CSc2nnnn2-c2ccc(O)cc2)n1`: the inhibition is 58.4% (active).

`CCCCN1Cc2c(nc3cc(-c4ccccc4)[nH]n3c2=O)C1=O`: the inhibition is 1.25% (inactive).

Regarding `CCn1c(SCC(=O)Nc2cc(C)c(Cl)cc2OC)nnc1-c1ccco1`, the inhibition was -18.4% (inactive).

As to `Cc1c(CCC(=O)O)c(=O)oc2cc(OCc3ccc(Br)cc3)ccc12`, the inhibition is 6.88% (inactive).

As to `CCN(CC(=O)Nc1ccccc1C(F)(F)F)C(=O)C1CCN(C(=O)Nc2ccccc2)CC1`, the inhibition is 4.09% (inactive).

As for `O=C(NCCc1ccc(F)cc1)c1n[nH]c2ccccc12`, the inhibition was -18.2% (inactive).

Turning to `CC1=NN(C(=O)CCCc2ccccc2)C(O)(C(F)(F)F)C1` (configuration not stated), the inhibition was -10.4% (inactive).

For the compound `CCOC(=O)C1(CC2CCCCO2)CCN(Cc2nc(-c3cccs3)oc2C)CC1` (configuration not stated), the inhibition was -0.53% (inactive).

`Cc1ccc(NC2CCCN(C(=O)CCC3(C)CC3)C2)cc1C` (configuration not stated): the inhibition is -13.8% (inactive).

For `CCOC(=O)c1c(C)oc2cc(Sc3ccccc3)c(O)c(O)c12`, the inhibition was -4.97% (inactive).

As for `Cc1cccc(NC(=O)/C=C/c2ccc3c(c2)OCO3)n1`, the inhibition is 23.5% (inactive).

On to `N#Cc1c(-c2cccs2)nc(SCC(=O)c2ccc(Br)cc2)[nH]c1=O`, for which the inhibition is -12.4% (inactive).

Take `O=C(Nc1ccccc1)N1CCN(C2c3ccccc3-c3ccccc32)CC1`: the inhibition was -2.27% (inactive).

With `OCCNc1nc(Nc2ccc(Cl)c(Cl)c2)nc2ccccc12`, the inhibition was 84.3% (active).

With `CC(NC(=O)CN1CCN(Cc2ccc(Cl)cc2)C1=O)c1ccc2c(c1)OCCO2` (configuration not stated), the inhibition is 13.5% (inactive).

Turning to `Cn1c(-c2ccc(C(F)(F)F)cc2)cc2onc(-c3ccccc3)c2c1=O`, the inhibition is 51.4% (active).

As for `Cc1ccc(S(=O)(=O)N(CC(=O)N/N=C/c2ccc(F)cc2)c2cccc3cccnc23)cc1`, the inhibition was -1.02% (inactive).
